Reference: PubChem BioAssay (EPA / NIEHS)
Results filed as inconclusive are left out. Active and inactive are the calls of the source. The calls were made as follows: active = hit-call score of the fitted dose curve at least 0.9, where 1 is the maximum; inconclusive = response in the unintended direction; inactive = score below 0.9.

Legend:
[1] = TOX21_p53_BLA_p4_viability: Viability Assessment in the Tox21 HCT-116 p53 Agonism Beta-lactamase Assay, Phase 4 (AID 2283597);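 also: hits lower the luminescence signal meaning cytotoxicity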
Summary of the method: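 We seeded HCT116 p53 reporter cells at 4000/well and waited 5 h. We then added compounds in DMSO at a 217-fold dilution and incubated for 16 h. Viability was read as CellTiter-Glo luminescence after 30 min at RT.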

[2] = TOX21_p53_BLA_p5_viability: Viability Assessment in the Tox21 HCT-116 p53 Agonism Beta-lactamase Assay, Phase 5 (AID 2283600)
Summary of the method: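 Compounds, pinned from DMSO at 217-fold dilution, were left on the cells for 16 h. The viability endpoint was ATP content measured by CellTiter-Glo luminescence, where falling signal reflects cytotoxicity.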

[3] = Tanguay_ZF_120hpf_MORT_legacy: (Legacy) Oregon State University Tanguay Lab 120 Hour Post-fertilization zebrafish Assay for Mortality (AID 2283633);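 as to AC50: fitted as increase in binary mortality versus DMSO negative control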
Summary of the method: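 Brightfield scoring of embryo death (binary) at 24 and 120 hpf; static exposure 6–120 hpf, 28C, sealed and foil-covered. Pronase-dechorionated 5D wild-type larvae, single embryo per well. DMSO 0.64% v/v; trimethyltin chloride 5uM positive control.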

[4] = Tanguay_ZF_120hpf_YSE_legacy: (Legacy) Oregon State University Tanguay Lab 120 Hour Post-fertilization zebrafish Assay for Yolk Sac Edema (AID 2283634);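 as to AC50: actives raise the incidence of yolk sac edema above the DMSO baseline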
Summary of the method: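 Binary brightfield scoring of yolk sac edema at 120 hpf; DMSO baseline, gain-of-signal fitting. Dechorionated 5D larvae, one per well, static exposure 6–120 hpf, 28C, 0.64% DMSO. Dead embryos not scored.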

[5] = Tanguay_ZF_120hpf_AXIS_legacy: (Legacy) Oregon State University Tanguay Lab 120 Hour Post-fertilization zebrafish Assay for Body Axis Malformation (AID 2283635);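 as to AC50: potency for an increased fraction of larvae scored with body axis malformation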
Summary of the method: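 Embryos: 5D wild-type, pronase-dechorionated 4 hpf; static exposure 6–120 hpf, 28C, sealed, dark, 1 embryo/well, 0.64% DMSO. 120 hpf axis malformation scored present/absent; dead embryos excluded. Analysed as gain of signal vs DMSO.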

[6] = Tanguay_ZF_120hpf_EYE_legacy: (Legacy) Oregon State University Tanguay Lab 120 Hour Post-fertilization zebrafish Assay for Eye Malformation (AID 2283636)
Summary of the method: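 Dechorionated wild-type Tropical 5D zebrafish embryos were exposed statically from 6 hpf, one per well, to 120 hpf at 28C in sealed, foil-covered plates with 0.64% DMSO. Eye malformation was scored present/absent by brightfield microscopy against DMSO controls.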

[7] = Tanguay_ZF_120hpf_OTIC_legacy: (Legacy) Oregon State University Tanguay Lab 120 Hour Post-fertilization zebrafish Assay for Otic Vesicle Malformation (AID 2283639)
Summary of the method: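 Embryos from 5D wild-type adults exposed in plates; DMSO 0.64% v/v final. Sealed, light-protected, 28C, static to 120 hpf. Otic vesicle malformation recorded as binary endpoint; gain-of-signal fitted vs DMSO.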

[8] = Tanguay_ZF_120hpf_PE_legacy: (Legacy) Oregon State University Tanguay Lab 120 Hour Post-fertilization zebrafish Assay for Pericardial Edema (AID 2283640);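 as to AC50: potency for increased incidence of pericardial edema versus DMSO baseline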
Summary of the method: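 Static waterborne exposure, 5D wild-type embryos, 28C, to 120 hpf; final DMSO 0.64% (vol/vol). Binary PE call at 120 hpf by brightfield; fitted upward vs DMSO baseline. 5uM trimethyltin chloride as positive control.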

[9] = Tanguay_ZF_120hpf_BRAI_legacy: (Legacy) Oregon State University Tanguay Lab 120 Hour Post-fertilization zebrafish Assay for Brain Malformation (AID 2283641)
Summary of the method: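 Read-out: binary brain morphology call at 120 hpf (brightfield), fitted in gain-of-signal direction vs DMSO. Wild-type Tropical 5D embryos, static exposure, 28C, 0.64% DMSO final; 5uM trimethyltin chloride as positive control.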

[10] = Tanguay_ZF_120hpf_PFIN_legacy: (Legacy) Oregon State University Tanguay Lab 120 Hour Post-fertilization zebrafish Assay for Pectoral Fin Malformation (AID 2283648);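 also: each larva judged yes or no for fin defect by brightfield with dead larvae skipped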
Summary of the method: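 Tropical 5D wild-type embryos, dechorionated with pronase at 4 hpf, were placed singly in wells at 6 hpf and statically exposed until 120 hpf at 28C, sealed and dark, with 0.64% (vol/vol) final DMSO; pectoral fin malformation scored present/absent.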

[11] = Tanguay_ZF_120hpf_CFIN_legacy: (Legacy) Oregon State University Tanguay Lab 120 Hour Post-fertilization zebrafish Assay for Caudal Fin Malformation (AID 2283649)
Summary of the method: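 Dechorionated 5D wild-type zebrafish, static exposure 6–120 hpf, 28C, sealed and dark, 0.64% v/v DMSO final. Binary fin-malformation call at 120 hpf, brightfield; gain of signal vs DMSO baseline.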

[12] = Tanguay_ZF_120hpf_PIG_legacy: (Legacy) Oregon State University Tanguay Lab 120 Hour Post-fertilization zebrafish Assay for Pigmentation Malformation (AID 2283650)
Summary of the method: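 Tropical 5D wild-type zebrafish embryos, dechorionated with pronase at 4 hpf, were exposed singly from 6 hpf to 120 hpf statically at 28C in sealed, dark plates with 0.64% DMSO; pigmentation scored present/absent by brightfield microscopy, fitted against DMSO.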

[13] = Tanguay_ZF_120hpf_CIRC_legacy: (Legacy) Oregon State University Tanguay Lab 120 Hour Post-fertilization zebrafish Assay for Circulatory Malformation (AID 2283651)
Summary of the method: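 Read-out: presence or absence of circulatory malformation at 120 hpf, scored by brightfield microscopy, fitted in the gain-of-signal direction against DMSO baseline. Wild-type 5D larvae were exposed from 6 hpf after enzymatic chorion removal.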

[14] = Tanguay_ZF_120hpf_SNOU_legacy: (Legacy) Oregon State University Tanguay Lab 120 Hour Post-fertilization zebrafish Assay for Snout Malformation (AID 2283637)
Summary of the method: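 Tropical 5D wild-type zebrafish embryos, dechorionated with pronase at 4 hpf, were exposed singly from 6 hpf to 120 hpf statically at 28C in 0.64% DMSO. Snout malformation was scored present/absent by brightfield microscopy, fitted against DMSO.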

[15] = Tanguay_ZF_120hpf_JAW_legacy: (Legacy) Oregon State University Tanguay Lab 120 Hour Post-fertilization zebrafish Assay for Jaw Malformation (AID 2283638);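 as to AC50: active means more embryos with jaw malformation than DMSO controls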
Summary of the method: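 Binary jaw-malformation calls at 120 hpf by brightfield imaging; DMSO (0.64% v/v) = baseline. Embryos: 5D wild-type, pronase-dechorionated, one per well from 6 hpf, static exposure, 28C, sealed, dark.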

[16] = Tanguay_ZF_120hpf_SOMI_legacy: (Legacy) Oregon State University Tanguay Lab 120 Hour Post-fertilization zebrafish Assay for Somite Malformation (AID 2283647)
Summary of the method: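 Binary brightfield scoring of somite defects at 120 hpf in 5D wild-type larvae; one dechorionated embryo per well, static exposure from 6 hpf, 28C, sealed and dark. Final DMSO 0.64%; trimethyltin chloride 5uM positive control.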

[17] = biological target: Cellular tumor antigen p53 (Homo sapiens) (UniProt P04637); assay: TOX21_p53_BLA_p5_ratio: Tox21 HCT-116 p53 Agonism Beta-lactamase Assay, Ratio, Phase 5 (AID 2283599)
Chain of Cellular tumor antigen p53 (Homo sapiens) (P04637 whole entry, looked up): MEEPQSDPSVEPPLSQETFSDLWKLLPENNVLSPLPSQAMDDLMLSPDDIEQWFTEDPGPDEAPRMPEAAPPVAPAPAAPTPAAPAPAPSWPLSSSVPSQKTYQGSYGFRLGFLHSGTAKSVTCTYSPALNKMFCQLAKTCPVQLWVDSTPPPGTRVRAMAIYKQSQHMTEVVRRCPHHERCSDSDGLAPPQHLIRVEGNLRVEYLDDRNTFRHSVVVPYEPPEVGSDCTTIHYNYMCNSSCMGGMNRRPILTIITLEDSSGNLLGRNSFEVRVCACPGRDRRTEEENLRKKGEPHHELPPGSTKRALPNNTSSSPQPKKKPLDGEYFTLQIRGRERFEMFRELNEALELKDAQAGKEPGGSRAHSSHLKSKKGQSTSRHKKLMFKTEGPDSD
Summary of the method: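 HCT-116 cells carrying a p53-inducible beta-lactamase reporter were seeded at 4000 cells/well and dosed after 5 h with compound in DMSO (217-fold dilution). After 16 h at 37C, CCF4-AM substrate was added for 2 h, and the 460/530 nm emission ratio was scored as gain-of-signal versus DMSO.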

Measured: AC50

CN=C=S
not listed: [14] | [15] | [16] | [17]
inactive: all other assays above

COCC(C)N(C(=O)CCl)c1c(C)csc1C (stereo not drawn)
inactive: [1] | [2]
active: [3] 36.4 µM | [4] 18.3 µM | [5] 27.3 µM | [6] 24.8 µM | [14] 8.23 µM | [15] 25.6 µM | [8] 31 µM | [9] 8.88 µM | [16] 30.4 µM | [10] 35.6 µM | [12] 8.81 µM | [13] 24.5 µM

CCN(CC)c1nc(C)cc(OP(=S)(OC)OC)n1
not listed: [2] | [11] | [13] | [17]
inactive: all other assays above

C=C(C)CN(CC)c1c([N+](=O)[O-])cc(C(F)(F)F)cc1[N+](=O)[O-]
not listed: [1] | [2] | [6] | [7] | [11]
inactive: all other assays above

COCC(=O)N(c1c(C)cccc1C)C(C)C(=O)OC (stereo not drawn)
not listed: [6] | [7] | [10] | [17]
inactive: all other assays above

N#CN=C1SCCN1Cc1ccc(Cl)nc1
not listed: [1] | [2] | [7] | [11] | [17]
inactive: all other assays above

CCOP(=O)(OCC)Oc1nc(Cl)c(Cl)cc1Cl
active: [3] 0.887 µM
not listed: [7] | [17]
inactive: all other assays above

COC(=O)c1c(C(F)F)nc(C(F)(F)F)c(C2=NCCS2)c1CC(C)C
not listed: [6] | [7] | [11] | [17]
inactive: all other assays above

CC1(C)CON(Cc2ccccc2Cl)C1=O
not listed: [2] | [5] | [11] | [17]
inactive: all other assays above
